# Test results as given in PubChem BioAssay (NCI).
# The panel holds about 83,000 compounds, 20% with a hit somewhere; the sample as a whole holds those more often.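 Method: cells in 96-well plates; compound added at one concentration; 48 h incubation; percent growth measured; values under 10 scored active.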 Calls of active or inactive are those of the source.
# Tested on: MDA-MB-468 breast
# Assay: NCI-60 one-dose screen, 48 h (100 = growth as untreated, 0 = no growth, -100 = all killed)
# Conditions: 10 µM unless noted
row,Compound,growth
1,C[C@@H](Oc1cc(-c2cnn(C3CC4(CCCNC4)C3)c2)cnc1N)c1c(Cl)ccc(F)c1Cl (stereo not given in full),-39.3% (active)
2,O=C1Nc2ccccc2/C1=C\c1nc(-c2ccccc2)n2ccccc12,-1.63% (active)
3,CCc1ccccc1NC(=O)/C(C#N)=C/c1ccc(OC)cc1,108% (inactive)
4,CSc1ccc2c(c1)N(CCC1CCCCN1C)c1ccccc1S2 (stereo not given),-10.2% (active)
5,Clc1ccc(C(SCc2ccccc2)SCc2ccccc2)cc1,77.7% (inactive)
